Pf growth 96h – P. falciparum growth inhibition at 96 hours | P. falciparum luciferase reporter growth, 96 h | Potency, µM (titrated, usually from 28.7 µM), for the others: top-dose activity change, negative = inhibition, actives largely listed as inhibitors | 6.9% of 320,000 active | AID 504834; also: potency is read from the fitted curve at half-maximal effect; % is scaled to controls: 0 for no effect and ±100 for the full control effect
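Luminescence readout: decreased luciferase signal marks inhibited growth of reporter-expressing P. falciparum in infected red cells (2% hematocrit, 0.05% parasitemia final), exposed to compound two generations (96 h, 37 C, 5% CO2).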
Pf growth 48h – inhibits P. falciparum growth in the first generation, 48 h; 5.9% of 310,000 active; Potency, µM (titrated, usually from 28.7 µM), for inactives: at the highest dose activity change, negative = inhibition, usual class: inhibitors; AID 504832; P. falciparum luciferase growth in erythrocytes, 48 h; also: potency is read from the fitted curve at half-maximal effect; % is scaled to controls: 0 for no effect and ±100 for the full control effect
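Parasite viability was followed by luminescence of a genomically integrated firefly luciferase. Cultures held 0.1% parasitemia at 2% hematocrit (final), incubated under 5% CO2 at 37 C.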
Shiga toxin inh – blocks Shiga toxin action in Vero cells | inhibition, % at 38.7 µM | 9.2% of 290,000 active | Vero cells, Shiga toxin protein synthesis inhibition reporter; in the data active = inhibition mostly above about 28%, no sharp cut-off; inactive = mostly below about 43%; also: 0% is about no effect
Cycloheximide cs – affects cycloheximide protein synthesis inhibition readout, counter-screen | 12% of 300,000 active | cell reporter, cycloheximide protein synthesis inhibition counterscreen | AID 2314 | max response, %; in the data active = max response mostly above about 13%, no sharp cut-off; inactive = mostly below about 14%; also: read at 38.3 µM for the half of the compounds with a filed dose; 0% is about no effect
HCMV antiviral – blocks human cytomegalovirus replication | activity change, negative = inhibition, % at 57.5 µM | HFF cells, HCMV-luciferase reporter, 72 h; stronger effect = lower value | 4.5% of 410,000 active; in the data active = activity change below about -60%; inconclusive = no clear call, values can overlap the other calls; inactive = above about -39%; also: % is scaled to controls: 0 for no effect and ±100 for the full control effect
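Two compound doses tested in HFFs infected with HCMV-luciferase, MOI 1 PFU/cell, 72 h at 37C. Lysate luminescence read with OneGlo; data normalized against buffer-only and 10uM Salinomycin inhibitor controls.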
* marks the source's active call; other numbers are inactive results; ? = inconclusive; / = no result given; + = active, no number; ! = not confirmed by another sample. This is a sample that favours compounds with a hit; in the whole collection about 20% have one here. Unless noted, calls follow the shape of the dose curve; as a rule, active = well fitted inhibition curve with a large enough effect; inconclusive = small, poorly fitted or top-dose-only effect, or another doubt; inactive = no such curve, though single readings can be large or run the other way.

SMILES	Pf growth 96h	Pf growth 48h	Shiga toxin inh	Cycloheximide cs	HCMV antiviral
COc1ccc(N(C(=O)c2cccnc2)S(=O)(=O)c2ccc(F)cc2)cc1	8%	44%	-4	5	30
Cc1ccc(Cn2cnc3sc4c(c3c2=O)CCC4)c(C)c1	1.9µM*	?	-2	-1	-17
O=C(O)c1ccc(N(Cc2ccccc2)S(=O)(=O)c2ccccc2)cc1	9.3µM*!	-4%	3	-5	32
Nc1c(C(=O)Nc2ccc(Cl)cc2)oc2ccccc12	300%	/	175*	55*	87
O=C(CSc1nc2ccsc2c(=O)n1-c1ccc(Br)cc1)NCc1ccccc1	/	/	36	14	-7
O=C(Nc1ccc(F)cc1F)c1ccc2c(c1)[nH]c(=O)n2Cc1ccc(F)cc1	39%	-20%	-7	-1	-35
COc1ccc(-c2oc(=O)c3cc(OC)c(OC)cc3c2-c2ccc3c(c2)OCO3)cc1	/	/	/	/	-19
CCC(CC)C(=O)OCc1cc(=O)n2nc(C3CCCCC3)sc2n1	/	/	/	/	4
Cc1ccc(S(=O)(=O)/N=C2\C=C(Nc3cccc(C(=O)O)c3)C(=O)c3ccccc32)c(C)c1	19%	1.7µM*	64*	24*	-73*
NC(=O)C1CCN(C(=O)COc2ccc3ccccc3c2Br)CC1	-3%	8%	13	6	54
O=C(COc1ccc(Cl)cc1Cl)NC(=O)NC1CCCC1	38%	20%	/	/	11
CCN(C(=O)c1ccc2c(Cl)c3c(nc2c1)CCC3)c1cccc(C)c1	?	?	16	22*	/
Cc1cc(C)n2cc(CSc3ncn[nH]3)nc2n1	10%	11%	1	1	-16
C/C(=N/NC(=O)CNC(=O)COc1cccc(C)c1)c1ccco1	59%	-7%	18	-2	1
Cc1cccc(N2CCN(CCCNC(=O)c3ccc(NC(=O)C4=CSCCO4)cc3)CC2C)c1 (stereo not given)	-3%	?	13	-2	-31
Cc1cccc(-n2c(-c3ccco3)nc3c(cnn3-c3ccccc3C)c2=O)c1	/	/	/	/	-11
O=C(NCC1CCCO1)/C(=C\c1ccccc1F)NC(=O)c1ccccc1 (stereo not given)	20%	11%	-13	-1	56
COc1ccc(CC(=O)Nc2cccc(S(=O)(=O)N3CCCC3)c2)cc1OC	?	?	/	/	-85*
COc1ccc2cc3cc(C(=O)NCCCN4CCc5ccccc5C4)sc3nc2c1	?	?	71*	35*	80
CN(C[C@H](c1ccccc1)N(C[C@H](Cc1ccccc1)N(CCc1ccccc1)N=O)N=O)N=O	12µM*	?	-9	-2	-26
CCN(Cc1ccccc1)S(=O)(=O)c1cc(C(=O)Nc2cc(Cl)cc(Cl)c2)ccc1F	/	/	/	/	-97*
O=c1c2ccccc2nc(COc2ccccc2)n1/N=C/c1ccc(O)c(O)c1	?	?	19	25*	-24
COC(=O)c1ccc(C2NC(=S)N(c3ccccc3)C(C)=C2C(=O)Nc2ccccc2OC)cc1 (stereo not given)	/	13µM*	-4	0	-1
CC(C(=O)NC1CCCCC1)N(Cc1ccc(F)cc1)C(=O)c1snc(C(N)=O)c1N (stereo not given)	-11%	?	-11	-8	-26
C[C@]12CC[C@@H]3c4ccc(O)cc4CC[C@H]3[C@@H]1C[C@H](O)C2O (stereo not given in full)	?	-14%	/	/	/
SMILES	Pf growth 96h	Pf growth 48h	Shiga toxin inh	Cycloheximide cs	HCMV antiviral
CCOc1cc(/C=N/N=C(N)N)ccc1OCc1ccc(Cl)cc1	?	1.5µM*	-23	-12	-24
O=C(Nc1nnc(CCN2CCCCC2)s1)c1ccccc1	-13%	85%	40	33*	-20
O=C(Nc1ccccc1C(F)(F)F)N1CCCCCC1	?	34%	35*	9.6*	25
O=C(c1ccccc1)c1ccc(OCCOCCN2CCN(Cc3ccccc3)CC2)cc1	27%	?	-8	-7	-26
Cc1ccc(OCCNC(=O)c2cc(C(=O)NCCOc3ccc(C)cc3)cc([N+](=O)[O-])c2)cc1	1.2µM*	12µM*	-15	-1	-6
Cc1ccc(Cl)c(Cn2cnc3c(cnn3C(C)(C)C)c2=O)c1F	?	?	/	/	35
CC1CCCN(C(=O)C2CCN(S(=O)(=O)c3cccc4nsnc34)CC2)C1 (stereo not given)	?	12%	-14	-3	-26
c1ccc(-c2nc(NCc3cccnc3)c3oc4ccccc4c3n2)cc1	9.3µM*	?	-7	-2	-3
